Screens deposited in PubChem BioAssay by National Center for Advancing Translational Sciences (NCATS).
This is a sample that favours compounds with a hit; in the whole collection about 11% have one here.
FLuc inh-1 – Photinus pyralis luciferase inhibition. Potency, µM (titrated, usually from 115 µM), usual class: inhibitors. purified P. pyralis luciferase, luminescence, biochemical. hit rate 2.5% among 76,000; also: % is scaled to controls: 0 for no effect and ±100 for the full control effect; nearly all actives have a fitted effect of over 65% in size
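Inhibitors were tested against purified firefly luciferase in a biochemical, low-substrate format (both substrates at 10uM) and luminescence measured with a CCD imager.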
HEK293 tox – HEK 293 cell cytotoxicity; Potency, µM (series often up to 115 µM), inactives show at the highest dose activity change, negative = cytotoxicity, most hits filed as inhibitors; AID 1345083; HEK 293 viability, ATP luminescence (CellTiter-Glo), 48-72 h; hit rate 6.6% among 94,000; also: % is scaled to controls: 0 for no effect and ±100 for the full control effect; nearly all actives have a fitted effect of over 60% in size
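HEK 293 cells seeded at 250 cells/well were exposed to compound for 48 or 72 hr at 37 degree Celsius. Viability taken as ATP content by CellTiter-Glo luminescence.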
hNpr1 antagonist – blocks ANP-stimulated signaling of human Npr1 receptor; HEK293 hNpr1 GloSensor cGMP, ANP-stimulated luminescence; Potency, µM (highest dose often 46.3 µM), without a hit: top-dose activity change, negative = inhibition, most hits filed as inhibitors; AID 1347048; P16066; hit rate 1.6% among 76,000; calls by dose curve; also: % is scaled to controls: 0 for no effect and ±100 for the full control effect; nearly all actives have a fitted effect of over 60% in size
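Compound pre-incubated 30 min at room temperature on GloSensor-loaded HEK293 cells stably carrying hNpr1 and the pGS-40F cGMP biosensor. Stimulation uses hNppA at 0.1 nM final; luminescence is taken at baseline and 20 min post-agonist.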
NIH3T3 tox – cytotoxic compounds in NIH 3T3 cells; NIH 3T3 viability, CellTiter-Glo ATP luminescence, 48-72 h; AID 1345082; Potency, µM (titrated, usually from 96.7 µM), inactives show top-dose activity change, negative = cytotoxicity, actives largely listed as inhibitors; hit rate 4.3% among 94,000; also: % is scaled to controls: 0 for no effect and ±100 for the full control effect; nearly all actives have a fitted effect of over 55% in size
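Cytotoxicity is measured as loss of cellular ATP: NIH 3T3 cells (400/well) are exposed to compound for 48 or 72 hr at 37 °C, then CellTiter-Glo luminescence is imaged after 10 min at room temperature.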
FLuc SDR -ATP – stabilizes firefly luciferase without ATP; Purified FLuc-C-HiBiT, Nano-Glo HiBiT luminescence, no ATP; hit rate 7.8% among 1,300; Potency, µM (titrated, usually from 32.7 µM), without a hit: at the top dose activation (signal gain), hits mostly activators; shares compounds with FLuc inh-1; also: nearly all actives have a fitted effect of over 55% in size
FLuc SDR ATP – binders stabilizing firefly luciferase, plus ATP; AID 1963319; purified FLuc-C-HiBiT + ATP, HiBiT complementation luminescence; shares compounds with FLuc inh-1; hit rate 8.7% among 1,300; Potency, µM (highest dose often 32.7 µM), for the others: top-dose activation (gain of signal), actives largely listed as activators;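 also: signal reports ligand binding via conformational change of the enzyme rather than luciferase catalysis; % of control where 0% means no effect; nearly all actives have a fitted effect of over 55% in size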
FLuc inh-2 – inhibitors of firefly luciferase enzymatic activity. Potency, µM (doses to about 32.7 µM), for the others: at the top dose activity change, negative = inhibition, hits mostly inhibitors. shares compounds with FLuc inh-1. purified FLuc-C-HiBiT enzyme, luciferin luminescence. hit rate 42% among 1,300; also: % is scaled to controls: 0 for no effect and ±100 for the full control effect; nearly all actives have a fitted effect of over 70% in size
Starred values were filed as active, the others as inactive; i = inactive; ? = inconclusive; / = no result shown; [ ] = remark or other dose. Unless noted, calls follow the shape of the dose curve; as a rule, active = well fitted curve in the direction sought with a large enough effect; inconclusive = small, poorly fitted or top-dose-only effect, or another doubt; inactive = no such curve, though single readings can be large; an effect the other way counts as inactive or inconclusive. Potency is read from the fitted curve at half-maximal effect.

SMILES | FLuc inh-1 | HEK293 tox | hNpr1 antagonist | NIH3T3 tox | FLuc SDR -ATP | FLuc SDR ATP | FLuc inh-2
COc1ccc(C2(C(=O)NCc3ccccc3)CCOCC2)cc1 | / | -20%[172 µM] | / | -23%[138 µM] | / | / | /
Cc1ccc2nc(-c3ccc(NC(=O)CSc4nnc(C)s4)cc3)sc2c1 | / | / | / | / | 16% | 15% | 0.62µM*
COc1ccc(-c2cc3nc4c(c(=O)n3[nH]2)CN(C(=O)NCc2ccco2)CC4)cc1 | 7.1µM* | ? | -2% | ? | ? | 14% | 11µM*
Cc1cn2nc(C(=O)Nc3ccc(C(=O)NCCc4cccs4)cc3)cc2c(=O)[nH]1 | 4.5µM* | 16% | -6% | 5% | ? | ? | 8.8µM*
CCOc1ccccc1C1NC(=O)N(CC(=O)Nc2ccc(F)cc2)C2=C1C(=O)OC2 (centres undefined) | i | -18% | -12% | ? | / | / | /
CCOc1ccc(-c2nc(C3CC(=O)N(Cc4ccccc4OC)C3)no2)cc1 (centres undefined) | i | 45µM* | -13% | 22µM* | / | / | /
C#CCNC(=O)c1ccc2oc(-c3cccnc3OC)nc2c1 | / | -20% | / | -20% | / | / | /
Fc1ccc(Cc2cn3cc(-c4ccc(Cl)cc4)nc3s2)cc1 | / | / | / | / | 16% | 14% | ?
Cc1noc(-c2nc(-c3cccc(Br)c3)no2)n1 | ? | ? | -15% | 0% | / | / | /
COc1ccc(-c2cc3c(=O)n(CCNC(=O)c4c(F)cccc4Cl)ccn3n2)cc1 | 3.2µM* | ? | -23% | -15% | ? | ? | ?
CN1CCN(c2cc(=O)c3ccnc(-c4cccc(CO)c4)c3o2)CC1 | i | -6%[172 µM] | -4%[70.6 µM] | ? | / | / | /
Cc1ccc(CSc2nc3cccnc3n2Cc2ccc(C(=O)NCc3ccco3)cc2)cc1 | / | / | / | / | 3.9µM* | ? | 0.62µM*
CCN1CCN(C(=O)C2CCc3nnc(C4CCN(C(C)=O)CC4)n32)CC1 (centres undefined) | / | -21%[172 µM] | / | -17%[138 µM] | / | / | /
CN1CCN(C(=O)c2cc(-c3ccc(Cl)cc3Cl)nc3c2cnn3C)CC1 | / | -4% | / | -22% | / | / | /
O=C1c2cnc(-c3ccccc3)nc2OCCN1CC1CC1 | / | / | / | / | ? | ? | 16µM*
Cc1ccc(C(=O)N2CCN(C3CCN(C)C3=O)CC2)cc1C (centres undefined) | i | -5% | 0% | -10% | / | / | /
COc1ccc(-c2nccn3cc(C(=O)O)nc23)cc1 | i | -5% | -1% | -36% | / | / | /
CC(C)(C)c1ccc(C(=O)Nc2ccc([C@H]3OCC(=O)N[C@@H]3CO)cc2)cc1 | 10µM* | ? | -1%[70.6 µM] | 89µM* | 27%[49.3 µM] | 16%[49.3 µM] | ?
O=C(c1ccccn1)N1CCC(Oc2ccc(-c3noc(-c4ccccc4)n3)cc2)C1 (centres undefined) | 11µM* | 22µM* | -21% | ? | 13% | 14% | ?
Cc1ccc(-c2cc3c(=O)n(CCNC(=O)c4nccc5ccccc45)ccn3n2)c(C)c1 | 3.5µM* | 45µM* | -12% | ? | 23% | 16% | 8.8µM*
Cc1ccccc1CN1CCc2ncc(C(=O)Nc3ccccc3)n2CC1 | ? | ? | -2%[70.6 µM] | ? | / | / | /
COc1ccc(S(=O)(=O)N2CCCN(C)c3ccccc32)cc1Cl | i | ? | 0% | ? | / | / | /
Cc1nn(-c2ccccc2)c2c1C(C)N(CC1CN([S+](=O)([O-])c3ccccc3)C1)C2=O (centres undefined) | / | -31% | / | -33% | / | / | /
Cc1nc(C(F)(F)F)nc(N2CCOC(c3ccc(F)cc3)C2)c1C (centres undefined) | i | ? | -24% | ? | / | / | /
Cc1ccccc1CC(=O)N1CCC2(CC1)CC(O)CCO2 (centres undefined) | / | i | / | 0% | / | / | /
SMILES | FLuc inh-1 | HEK293 tox | hNpr1 antagonist | NIH3T3 tox | FLuc SDR -ATP | FLuc SDR ATP | FLuc inh-2
Cc1ccc(OCC(=O)Nc2cccc(C(=O)OCc3cc(=O)n4nc(C)sc4n3)c2)cc1 | / | / | / | / | 20% | ? | ?
COc1ccc(-c2ccccc2C(=O)NCC2CCCCC2)nn1 | / | ? | / | -27%[138 µM] | / | / | /
CCCc1ccc(-c2nc(C3CCOC3)no2)cc1 (centres undefined) | 1.1µM* | ? | ? | -21% | 15% | ? | 7µM*
COCCOc1ccc2c(n1)CCN(C(=O)CC1CCCC1)C2 | i | ? | -7% | -19% | / | / | /
CNC(=O)[C@H]1C[C@]2(CCCCN(CCO)C2=O)N(C(=O)c2cccc(C#N)c2)[C@H]1c1ccco1 | / | -6% | / | ? | / | / | /
O=c1cc(N2CCOCC2)oc2c(Nc3ccccn3)nccc12 | i | -21%[172 µM] | 5%[70.6 µM] | ? | / | / | /
CCOc1cccc2cc(-c3nc4ccc(C(=O)O)cc4[nH]3)c(=O)oc12 | / | / | / | / | ? | 0.16µM* | 0.16µM*
CCN1Cc2cc(F)ccc2N(C[C@@H](O)COCc2ccccc2)CCC1=O | / | ? | / | -26% | / | / | /
CN1CCN(C(=O)C2CCCN(c3nc4ncccc4o3)C2)CC1 (centres undefined) | i | 1%[172 µM] | -2%[70.6 µM] | -6%[138 µM] | / | / | /
Cc1cccc(C(=O)N2CCC3(CC2)OCC(C(=O)NCC2CCCO2)N3C(=O)c2ccccc2)c1 (centres undefined) | i | -2% | 0% | -10% | / | / | /
